# Records with an inconclusive call do not appear. Where a call stands in place of a potency, no number is given. A number with no mark means an inactive call. Calls of active or inactive are those of the source. Calls come from the whole dose curve; as a rule, active = well fitted inhibition curve with a large enough effect; inconclusive = small, poorly fitted or top-dose-only effect; inactive = no such curve, though single readings can be large or run the other way.
# Biological target: Calcium and integrin-binding protein 1 (Homo sapiens) (UniProt Q99828)
# Experiment: Confirmatory qHTS for Identification of Calcium Integrin Binding Protein 1 (CIB1) Competitor (AID 1508617); note: nearly all actives have a fitted effect of over 65% in size
# Summary of the method: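 Compounds at up to 114 uM final met 1 uM GST-tagged CIB1 for 15 min at room temperature (HEPES pH 7.4, 5 mM CaCl2). FITC-labelled alphaIIb peptide, 100 nM, added; polarization read after 15 min more.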
# Potency is the fitted concentration of half-maximal effect.
# Calcium and integrin-binding protein 1 (Homo sapiens), sequence (Q99828 whole entry, looked up): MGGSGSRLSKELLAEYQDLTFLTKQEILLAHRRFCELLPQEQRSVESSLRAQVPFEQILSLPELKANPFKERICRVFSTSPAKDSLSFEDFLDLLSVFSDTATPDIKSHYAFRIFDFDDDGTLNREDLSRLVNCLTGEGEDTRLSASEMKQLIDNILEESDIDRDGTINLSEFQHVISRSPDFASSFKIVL
row,Compound,Potency
1,O=C1CCCC2=C1C(c1cccnc1Br)N=C(Nc1nc3ccccc3o1)N2 (stereo unspecified),inactive
2,Cc1cnc(-c2ccccc2C(C)C)nc1NCc1ccc(-c2ccc(F)nc2)cc1,112 µM (active)
3,CN(CC(=O)Nc1ccc(N2CCOCC2)cc1)Cc1c(O)ccc2ccccc12,inactive
4,O=C1CCCC2=C1C(c1ccn[nH]1)N=C(Nc1nc3ccccc3o1)N2 (stereo unspecified),inactive
5,CN(C)c1cnc2c(O)cccc2c1,inactive
6,CS(=O)(=O)c1ccc(C(=O)OCC(=O)N2CCC(Cc3ccccc3)CC2)cc1[N+](=O)[O-],inactive
7,O=C(NNC(=O)c1nc2ccccc2[nH]1)OCc1ccccc1,inactive
8,O=C(c1ccc(-c2cc(O)c3ncccc3c2)cc1)N1CCNCC1,inactive
9,Cc1ccc(OCCn2c(CCNC(=O)c3ccsc3)nc3ccccc32)cc1,inactive
10,O=C(Cc1ccc(Cl)c(Cl)c1)Nc1ccc([S+](=O)([O-])Nc2nnc(-c3ccccn3)s2)cc1,35.5 µM (active)
11,CCOc1ccc(CCNC(=O)c2ccc(N3N=C(C)CC3=O)cc2)cc1OCC,inactive

# Reference: PubChem BioAssay (NCATS)
